Source: the GenesisPotency data set
In all, about 370,000 compounds went through this assay and about 1,100 (0.3%) were called active. About 1% were inconclusive and are not listed. The call rests on the fitted dose curve; in most records, active means well fitted activation curve with a large enough effect; inconclusive means small, poorly fitted or top-dose-only effect; inactive means flat fitted curve, though single readings scatter. Shown is part of a subset that was picked to be rich in actives.

target: T1, Relaxin receptor 1, Homo sapiens (UniProt Q9HBX9); experiment: qHTS Assay for Agonists of the Relaxin Receptor RXFP1
T1 sequence (whole entry): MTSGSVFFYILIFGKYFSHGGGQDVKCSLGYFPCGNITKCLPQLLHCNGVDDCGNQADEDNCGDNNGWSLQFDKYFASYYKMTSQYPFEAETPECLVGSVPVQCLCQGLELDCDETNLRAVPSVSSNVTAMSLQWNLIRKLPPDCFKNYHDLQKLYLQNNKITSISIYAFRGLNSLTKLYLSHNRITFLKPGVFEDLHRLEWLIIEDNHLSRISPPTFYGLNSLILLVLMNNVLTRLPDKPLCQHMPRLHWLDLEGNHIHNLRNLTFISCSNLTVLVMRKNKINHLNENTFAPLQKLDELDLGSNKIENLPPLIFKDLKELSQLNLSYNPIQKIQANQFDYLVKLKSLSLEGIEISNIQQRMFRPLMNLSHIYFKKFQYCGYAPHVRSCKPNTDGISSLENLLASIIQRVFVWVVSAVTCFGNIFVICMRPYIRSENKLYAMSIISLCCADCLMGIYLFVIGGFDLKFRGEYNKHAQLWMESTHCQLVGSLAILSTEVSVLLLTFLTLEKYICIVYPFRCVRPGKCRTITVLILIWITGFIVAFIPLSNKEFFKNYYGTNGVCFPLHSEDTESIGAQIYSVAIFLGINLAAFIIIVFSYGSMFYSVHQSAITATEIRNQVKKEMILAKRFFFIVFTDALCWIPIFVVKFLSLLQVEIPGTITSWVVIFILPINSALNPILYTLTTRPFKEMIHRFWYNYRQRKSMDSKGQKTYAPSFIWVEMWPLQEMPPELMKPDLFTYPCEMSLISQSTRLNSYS

Row | Compound | outcome
1 | CCCC[N+](CCCC)(CCCC)CCCC.Nc1ncnc2c1ncn2[C@@H]1O[C@H](COS(=O)(=O)[O-])[C@@H](O)[C@H]1O | active
